Screening data (PubChem)
The list is not random: actives were taken first. Their share in the collection is about 2.4%.
D2 ag-1 = agonists of human D2 dopamine receptor | P14416 | HEK293 T-REx D2 cells, calcium flux agonist mode | activation, % at 2 µM | actives 0.53% (n = 340,000) | AID 485358;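 active = activation over 3 SD above normal in the single-dose calcium agonist read, cut at about 30% in these data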; also: 0% is about no effect
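In this primary screen, compounds producing a positive calcium signal within 180 s of addition to tetracycline-induced, force-coupled HEK293 Trex D2 cells are flagged; cells are dye-loaded with a no-wash calcium kit beforehand.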
D2 ag-2 = human D2 receptor agonism in beta-arrestin assay; P14416; DiscoveRx PathHunter D2 beta-arrestin, luminescence, 90 min; 100% = 57 uM dopamine signal; activation, % (no concentration beside the values); actives 0.084% (n = 360,000); in the data active = activation above about 40%; inconclusive = between about 15% and that limit
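Agonist mode: compounds alone added to overnight-plated D2 PathHunter cells for 90 min at 37 C, with 57 uM final dopamine (EC100) defining full response. Beta-arrestin recruitment detected by chemiluminescent reagent, read after 1 h at ambient temperature.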
D2 antag = antagonists of human D2 dopamine receptor | P14416 | HEK293 TREx D2 cells, calcium flux, dopamine EC80 | inhibition, % at 10 µM | actives 2% (n = 340,000); in the data active = inhibition above about 30%; inactive = below that, where a call was filed; also: 0% is about no effect
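Compounds are added to dye-loaded, induced HEK293 T-REx cells coupled to calcium release via D2; after a 3 min kinetic read an EC80 dopamine stimulus is given and fluorescence is recorded for 3 more min.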
D2 PAM-1 = positive allosteric modulators of human D2 dopamine receptor; P14416; HEK293 T-REx D2, calcium flux, EC20 dopamine potentiation; potentiation, % at 10 µM; actives 0.34% (n = 340,000); AID 485347;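 active = potentiation over 3 SD above the plate norm, cut at about 30% in these data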; also: 0% is about no effect
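Primary screen. Calcium kinetics in induced HEK293 T-REx D2 cells: compound pre-addition 180 s, EC20 dopamine, 180 s more.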
D2 PAM-2 = positive allosteric modulators of human D2 dopamine receptor; actives 0.23% (n = 360,000); potentiation, % (test concentration not listed); P14416; DiscoveRx D2 beta-arrestin cells, luminescence, 90 min; 100% = 57 uM dopamine signal; in the data active = potentiation above about 50%; inconclusive = mostly about 30% to 49%
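PathHunter beta-arrestin assay in DiscoveRx D2 cells. Compounds were added with an EC20 of dopamine (50 nM final) for 90 min at 37 deg C. Luminescence was read 1 h after detection reagent, with 57 uM dopamine as the EC100 control.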
D3 arrestin ag = confirmation of human D3 dopamine receptor agonists, beta-arrestin; actives 4% (n = 2,300); DiscoveRx D3 beta-arrestin cells, luminescence, 90 min; AID 720506; shares compounds with D2 ag-1; Potency, µM (top dose mostly 76.9 µM), inactives show top-dose activation, most hits filed as activators;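 also: potency is read from the fitted curve at half-maximal effect; 100% = dopamine control response; nearly all actives have a fitted effect of over 70% in size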
Target sequence (P35462 whole entry, looked up): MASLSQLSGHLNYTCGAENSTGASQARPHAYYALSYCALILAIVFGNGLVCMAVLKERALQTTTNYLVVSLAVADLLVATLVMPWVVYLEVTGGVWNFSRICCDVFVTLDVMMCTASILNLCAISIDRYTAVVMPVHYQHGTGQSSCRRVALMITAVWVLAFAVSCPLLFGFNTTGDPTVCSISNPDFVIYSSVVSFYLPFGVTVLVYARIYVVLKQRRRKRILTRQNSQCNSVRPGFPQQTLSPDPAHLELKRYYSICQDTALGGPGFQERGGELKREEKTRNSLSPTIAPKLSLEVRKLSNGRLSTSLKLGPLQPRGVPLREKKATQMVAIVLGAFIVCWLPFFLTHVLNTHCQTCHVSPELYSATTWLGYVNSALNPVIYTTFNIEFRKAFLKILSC
D2 ag-3 = activates human D2 dopamine receptor in D3 counterscreen. shares compounds with D2 ag-1. DiscoveRx PathHunter D2 beta-arrestin, luminescence, 90 min; response scale: percent relative to full dopamine signal. Potency, µM (series often up to 76.9 µM), inactives show top-dose activation, usual class: activators. actives 5.9% (n = 2,300). AID 720507; also: potency is read from the fitted curve at half-maximal effect; % of control where 0% means no effect; nearly all actives have a fitted effect of over 70% in size
The depositor's hits bear a star; ? = inconclusive; . = not tested or not shown. Unless noted, calls follow the shape of the dose curve; as a rule, active = well fitted activation curve with a large enough effect; inconclusive = small, poorly fitted or top-dose-only effect; inactive = flat fitted curve, though single readings scatter.

SMILES	D2 ag-1	D2 ag-2	D2 antag	D2 PAM-1	D2 PAM-2	D3 arrestin ag	D2 ag-3
COc1ccc(-c2cc(C(F)(F)F)n3nc(C(=O)NCc4ccco4)cc3n2)cc1	0	-2	14	16	-8	.	.
S=C(NCc1ccccn1)Nc1ccccc1	0	1	12	8	-3	0%	0%
Cc1cc(C)c2nc(N(Cc3cccnc3)C(=O)Cc3ccccc3)sc2c1	0	.	.	12	.	.	.
COc1ccc(F)cc1S(=O)(=O)NCCc1sc2nc(-c3ccc(F)cc3)nn2c1C	1	.	.	-4	.	.	.
CCN(CC(=O)N1CCN(Cc2ccccc2)CC1)S(=O)(=O)c1ccc(C)cc1	0	2	3	-11	-27	.	.
OC(COC(c1ccccc1)c1ccccc1)CN1CCN(c2ccccn2)CC1 (configuration not stated)	77*	13	78*	-19	-15	4.5µM*	?
Nc1nonc1-n1nnc(C(=O)N/N=C/c2ccc(F)cc2)c1-c1ccc2c(c1)OCO2	.	-5	.	.	-3	3%	-3%
O=C(CC1SC(N2CCCC2)=NC1=O)Nc1ccc(C(=O)NCc2ccccc2F)cc1 (configuration not stated)	.	2	.	.	-1	.	.
COc1ccccc1-c1noc(-c2ccc(N3CCOCC3)c([N+](=O)[O-])c2)n1	-2	.	.	3	.	.	.
Cc1ccc(C(=O)Nc2ccc(-c3nc4ccccc4o3)cc2)cc1Cl	1	.	.	-6	.	.	.
CN1CCc2c(sc(NC(=O)c3ccc(C(=O)c4ccccc4)cc3)c2C(N)=O)C1	69*	-1	37*	-13	-5	-9%	-1%
CCCn1c(SCC(=O)c2ccc3c(c2)NC(=O)CO3)nc2ccccc21	5	0	2	-7	-1	-2%	5%
CN1CCc2c(sc(/N=C/c3c[nH]c4ccccc34)c2C#N)C1	49*	7	-6	-26	-20	12%	-4%
COc1ccccc1N1CCN(CCCNC(=O)Cn2ncc3c([nH]c4ccccc43)c2=O)CC1	27	-5	90*	-26	-34	-24%	7%
CCc1nnc(NC(=O)c2ccc(-c3ccc(C(C)=O)cc3)o2)s1	-2	0	11	-14	-2	-7%	-1%
COc1cc(C(=O)Nc2ccc(C)cc2)c2ccccc2n1	0	2	2	4	-1	.	.
c1ccc(N2CCN(C3CCSC3)CC2)cc1 (configuration not stated)	41*	4	18	-35	-18	-9%	10%
CN(CC(=O)Nc1ccc(Cl)c(C(F)(F)F)c1)C(=O)C1CC(=O)N(CCc2ccccc2)C1 (configuration not stated)	1	0	-5	4	-36	-2%	2%
CCOC(=O)C1=CCN(S(=O)(=O)c2ccccc2C)C1c1ccc(Cl)c(Cl)c1 (configuration not stated)	.	-6	.	.	-2	.	.
CCN1CCN(C2=C(NS(=O)(=O)c3ccc(NC(C)=O)cc3)C(=O)c3ccccc3C2=O)CC1	0	11	4	-2	-17	.	.
Cc1ccc(NC(=O)C2CCN(c3ncnc4c3nc3n4CCCCC3)CC2)cc1Cl	0	0	-14	-6	-6	.	.
CCOC(=O)[C@H]1[C@H]2COc3cc(OC)ccc3[C@@H]2N2C(=O)CN(Cc3ccco3)C(=O)[C@@]12C	0	1	-5	6	-2	-5%	-4%
COc1cc(C2NC(=O)NC(C)=C2C(=O)OCc2ccc(C)cc2)cc(OC)c1O (configuration not stated)	1	0	-6	23	-3	.	.
Cn1c(=O)n(-c2ccc(F)c(Cl)c2)c(=O)c2sc3ccccc3c21	1	.	.	-1	.	.	.
COc1ccc([C@H]2CC(=O)C=C(c3ccc4cc[nH]c4c3)C2)cc1	-1	-2	0	-4	-3	2%	-2%
Cc1c(-c2csc(N)n2)cnn1C	10	?	26	2	12	11µM*	22%
O=C(c1ccnc(Cl)c1)N1CCCC(N2CCN(c3ccccc3F)CC2)C1 (configuration not stated)	24	3	25	-6	0	19%	19%
